26 compounds from PubChem BioAssay (NCATS) can be followed below.

The target of test [1] is Glucocorticoid receptor (Homo sapiens) (UniProt P04150). Nature of the test: qHTS assay for small molecule agonists of glucocorticoid receptor signaling (AID 588532; active means well fitted curve in the direction sought with a large enough effect in the signal ratio, with a control signal flat; the % refers to the signal ratio;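 further: 100% = dexamethasone at 0.1 µM and 0% = DMSO only wells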). Particulars: HeLa MMTV-bla, beta-lactamase ratio, agonist, 18 h; activation: stronger effect = higher value, percent of dexamethasone control, DMSO zero. A digest of the protocol:
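MMTV-bla HeLa beta-lactamase reporter cells in 1% charcoal/dextran FBS medium, compounds up to 92 uM for 18 h at 37 C, CCF4 readout; normalized to 0.1 uM dexamethasone (100%), EC50 and efficacy from Hill fits.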

Test [2] is described as follows: qHTS assay for small molecule antagonists of peroxisome proliferator-activated receptor delta signaling (AID 588535; active means well fitted inhibition curve with a large enough effect in the signal ratio, with a control signal flat, not every such curve was filed as active; the % refers to the signal ratio;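 on max response: cells co-treated with a PPAR-delta agonist as stimulator during compound exposure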). Conditions: HEK293T PPARd-UAS-bla, beta-lactamase FRET ratio, 18 h; 460 nm channel. Summed up:
(§1)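 Fluorescence from CCF4-loaded GeneBLAzer PPAR-delta-UAS-bla HEK293T cells (2 hrs RT loading) quantified reporter inhibition after an 18 hr, 37 C compound exposure across a titration.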
On the technique in general: qHTS replaces the single test concentration by a dilution series.

Test [3] addresses Peroxisome proliferator-activated receptor delta (Homo sapiens) (UniProt Q03181). The description is as above. Conditions: HEK293T PPARd-UAS-bla, beta-lactamase FRET ratio, 18 h; series mostly up to 76.7 µM. A digest of the protocol: as §1
A short description of test [4]: qHTS assay for small molecule activators of the nuclear factor-kappa B (NF-kB) signaling pathway (AID 651749; active means well fitted activation curve with a large enough effect in the signal ratio; the % refers to the signal ratio; further: % of control where 0% means no effect). Particulars: NF-kB-bla ME-180 cells, beta-lactamase FRET ratio, 16 h; activation: stronger effect = higher value. A digest of the protocol:
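In this qHTS format, compounds acting as activators increase NF-kB-driven beta-lactamase in ME-180 cells, measured as disrupted FRET after 16 hr exposure at 37C and 5% CO2.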

Test [5] deals with Nuclear receptor subfamily 1 group I member 2 (Rattus norvegicus) (UniProt Q9R1A7). Nature of the test: qHTS assay for small molecule activators of the rat pregnane X receptor (rPXR) signaling pathway (AID 651751). Further: 0% is about no effect. Conditions: rPXR reporter cells, luciferase (One-Glo), 24 h.
Sequence of Nuclear receptor subfamily 1 group I member 2 (Rattus norvegicus) (Q9R1A7 whole entry, looked up): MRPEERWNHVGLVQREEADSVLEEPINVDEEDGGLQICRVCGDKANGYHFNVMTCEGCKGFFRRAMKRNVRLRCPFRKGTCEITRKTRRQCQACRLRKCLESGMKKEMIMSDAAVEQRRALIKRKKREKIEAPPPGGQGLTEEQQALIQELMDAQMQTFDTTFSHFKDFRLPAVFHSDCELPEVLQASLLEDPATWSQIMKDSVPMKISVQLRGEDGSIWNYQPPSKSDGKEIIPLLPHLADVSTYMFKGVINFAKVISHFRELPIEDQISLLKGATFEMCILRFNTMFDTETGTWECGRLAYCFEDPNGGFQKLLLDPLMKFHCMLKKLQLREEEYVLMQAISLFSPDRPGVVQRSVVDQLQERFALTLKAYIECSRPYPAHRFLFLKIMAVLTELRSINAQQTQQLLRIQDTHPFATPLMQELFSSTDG
A short description of test [6]: qHTS assay for small molecule activators of the human pregnane X receptor (PXR) signaling pathway (AID 720659). Further: 0% is about no effect. Conditions: DPX-2 HepG2 CYP3A4-luciferase, 24 h; series mostly up to 92.3 µM.
In test [7] the target is Vitamin D3 receptor (Homo sapiens) (UniProt P11473). Nature of the test: qHTS assay for small molecule agonists of vitamin D receptor signaling (AID 588543; calls by dose curve;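 further: 0% = DMSO basal and 100% = reference agonist control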). Particulars: HEK293T VDR-UAS-bla, beta-lactamase ratio, 16 h; series mostly up to 76.8 µM. Summed up: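 VDR-UAS-bla HEK293T cells, 2000/well, 2% charcoal-stripped FBS; compound titration 16 h at 37 C; CCF4 beta-lactamase ratio read. Normalized to 50 nM 1-alpha,25-dihydroxyvitamin D3 (100%) and DMSO; Hill fit gives EC50, efficacy.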
Sequence of Vitamin D3 receptor (Homo sapiens) (P11473 whole entry, looked up): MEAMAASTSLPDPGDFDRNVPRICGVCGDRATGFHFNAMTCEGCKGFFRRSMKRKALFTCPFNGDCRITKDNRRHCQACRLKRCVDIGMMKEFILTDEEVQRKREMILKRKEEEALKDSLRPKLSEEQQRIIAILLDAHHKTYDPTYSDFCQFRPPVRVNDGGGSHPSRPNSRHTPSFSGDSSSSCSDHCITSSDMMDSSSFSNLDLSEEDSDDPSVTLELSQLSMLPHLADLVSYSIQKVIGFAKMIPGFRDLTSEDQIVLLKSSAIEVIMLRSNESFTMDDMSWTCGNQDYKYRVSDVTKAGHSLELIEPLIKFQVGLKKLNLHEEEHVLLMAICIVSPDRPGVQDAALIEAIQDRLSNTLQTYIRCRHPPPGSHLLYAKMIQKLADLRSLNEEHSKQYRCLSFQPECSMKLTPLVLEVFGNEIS

The nature of test [8]: qHTS assay for small molecule agonists of the antioxidant response element (ARE) signaling pathway (AID 651741; active means well fitted activation curve with a large enough effect in the signal ratio; the % refers to the signal ratio; further: potency means the concentration at half of the fitted maximal effect; on activation: % of control where 0% means no effect). Conditions: HepG2 ARE-bla reporter, beta-lactamase FRET ratio, 16 h; series mostly up to 96 µM. A digest of the protocol:
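Stably integrated ARE-beta-lactamase reporter HepG2 cells; 16 h compound incubation, 37 C; LiveBLAzer FRET substrate 2 h at room temperature; fluorescence intensity.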

For test [9], the target named is Bile acid receptor (Homo sapiens) (UniProt Q96RI1). Description: qHTS assay for small molecule antagonists of farnesoid X receptor signaling (AID 588526; calls by dose curve; further: potency means the concentration at half of the fitted maximal effect). Particulars: HEK293T FXR-UAS-bla, beta-lactamase ratio, antagonist mode; series mostly up to 76.7 µM. Summed up:
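Antagonist mode: titrated compounds tested against chenodeoxycholic acid stimulation (normalized to 50 uM CDCA and DMSO) in GeneBLAzer HEK293T cells for 16 h. Beta-lactamase read by CCF4 fluorescence; IC50 from Hill fits.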

The target in test [10] is Cytochrome P450 3A4 (Homo sapiens) (UniProt P08684). Description: qHTS Assay for Inhibitors and Substrates of Cytochrome P450 3A4 (AID 884; active means well fitted curve in the direction sought with a large enough effect; an effect the other way counts as inactive or inconclusive; further: potency means the concentration at half of the fitted maximal effect; nearly all actives have a fitted effect of over 50% in size). Conditions: recombinant CYP3A4, Luciferin-PPXE luminescence; series mostly up to 57.1 µM. A digest of the protocol:
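Luminescent readout of luciferin produced by CYP3A4 (20 nM) dealkylation of Luciferin-PPXE, 25 uM (its KM). NADPH-driven reaction ran 60 min at RT after 10 min compound preincubation; data scaled to 57 uM ketoconazole as 100% inhibition.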

In test [11] the target is Bile acid receptor (Homo sapiens) (UniProt Q96RI1). Description: qHTS assay for small molecule agonists of farnesoid X receptor signaling (AID 588527; calls by dose curve;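 further: 0% = vehicle basal and 100% = reference agonist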). Particulars: HEK293T FXR-UAS-bla, beta-lactamase ratio, 16 h; activation: stronger effect = higher value. A digest of the protocol: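 FXR-UAS-bla HEK293T cells (10% dialyzed FBS) preincubated 5-7 h at 37 C, then compounds at up to 92 uM for 16 h at 37 C. CCF4 beta-lactamase read-out after 2 h RT. Normalized to chenodeoxycholic acid (100 uM) and DMSO; Hill fit gave EC50 and efficacy.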
Sequence of Bile acid receptor (Homo sapiens) (Q96RI1 whole entry, looked up): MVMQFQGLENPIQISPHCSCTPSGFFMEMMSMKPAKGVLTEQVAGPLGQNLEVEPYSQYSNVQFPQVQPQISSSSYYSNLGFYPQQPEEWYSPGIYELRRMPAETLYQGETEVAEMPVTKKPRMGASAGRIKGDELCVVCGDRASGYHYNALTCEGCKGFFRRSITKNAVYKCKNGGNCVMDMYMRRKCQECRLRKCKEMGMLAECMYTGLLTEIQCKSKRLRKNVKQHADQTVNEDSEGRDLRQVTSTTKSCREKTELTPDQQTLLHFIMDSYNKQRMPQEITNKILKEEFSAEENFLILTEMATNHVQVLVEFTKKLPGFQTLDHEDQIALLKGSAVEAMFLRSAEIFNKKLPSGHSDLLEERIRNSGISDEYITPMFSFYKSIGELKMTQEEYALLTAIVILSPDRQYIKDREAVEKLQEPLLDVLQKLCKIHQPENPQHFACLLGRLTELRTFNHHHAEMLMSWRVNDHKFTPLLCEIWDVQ

The target in test [12] is Cytochrome P450 3A4 (Homo sapiens) (UniProt P08684). Nature of the test: qHTS Assay for Activators of Cytochrome P450 3A4 (AID 885; active means well fitted curve in the direction sought with a large enough effect; an effect the other way counts as inactive or inconclusive; further: nearly all actives have a fitted effect of over 65% in size). Particulars: recombinant CYP3A4, Luciferin-PPXE luminescence, 60 min; series mostly up to 57.1 µM. Summed up: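 Human CYP3A4 dealkylates Luciferin-PPXE to luciferin, which luciferase detection converts to light. Substrate was at its KM (25uM), buffer 200mM KPO4, reaction 60 min at RT.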
Sequence of Cytochrome P450 3A4 (Homo sapiens) (P08684 whole entry, looked up): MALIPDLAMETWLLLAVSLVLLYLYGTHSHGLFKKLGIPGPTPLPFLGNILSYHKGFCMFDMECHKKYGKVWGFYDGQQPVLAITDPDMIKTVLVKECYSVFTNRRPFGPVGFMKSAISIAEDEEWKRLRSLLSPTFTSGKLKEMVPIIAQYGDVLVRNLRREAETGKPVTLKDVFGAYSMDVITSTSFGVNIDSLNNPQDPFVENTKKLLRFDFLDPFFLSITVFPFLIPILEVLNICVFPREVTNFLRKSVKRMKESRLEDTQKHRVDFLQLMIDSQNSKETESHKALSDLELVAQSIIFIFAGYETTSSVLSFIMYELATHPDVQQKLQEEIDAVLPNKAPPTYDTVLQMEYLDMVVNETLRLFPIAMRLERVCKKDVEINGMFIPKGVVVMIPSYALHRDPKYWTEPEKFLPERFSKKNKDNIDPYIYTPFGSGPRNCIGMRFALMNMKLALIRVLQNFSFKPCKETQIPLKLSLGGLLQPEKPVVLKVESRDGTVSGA

“And” between values parts separate entries of the source, which are not always exact repeats. Equal entries are not always repeated. Records with an inconclusive call do not appear. The source made the active and inactive calls. Unless noted, how the calls were made is not given here.

Sequence of Glucocorticoid receptor (Homo sapiens) (P04150 whole entry, looked up): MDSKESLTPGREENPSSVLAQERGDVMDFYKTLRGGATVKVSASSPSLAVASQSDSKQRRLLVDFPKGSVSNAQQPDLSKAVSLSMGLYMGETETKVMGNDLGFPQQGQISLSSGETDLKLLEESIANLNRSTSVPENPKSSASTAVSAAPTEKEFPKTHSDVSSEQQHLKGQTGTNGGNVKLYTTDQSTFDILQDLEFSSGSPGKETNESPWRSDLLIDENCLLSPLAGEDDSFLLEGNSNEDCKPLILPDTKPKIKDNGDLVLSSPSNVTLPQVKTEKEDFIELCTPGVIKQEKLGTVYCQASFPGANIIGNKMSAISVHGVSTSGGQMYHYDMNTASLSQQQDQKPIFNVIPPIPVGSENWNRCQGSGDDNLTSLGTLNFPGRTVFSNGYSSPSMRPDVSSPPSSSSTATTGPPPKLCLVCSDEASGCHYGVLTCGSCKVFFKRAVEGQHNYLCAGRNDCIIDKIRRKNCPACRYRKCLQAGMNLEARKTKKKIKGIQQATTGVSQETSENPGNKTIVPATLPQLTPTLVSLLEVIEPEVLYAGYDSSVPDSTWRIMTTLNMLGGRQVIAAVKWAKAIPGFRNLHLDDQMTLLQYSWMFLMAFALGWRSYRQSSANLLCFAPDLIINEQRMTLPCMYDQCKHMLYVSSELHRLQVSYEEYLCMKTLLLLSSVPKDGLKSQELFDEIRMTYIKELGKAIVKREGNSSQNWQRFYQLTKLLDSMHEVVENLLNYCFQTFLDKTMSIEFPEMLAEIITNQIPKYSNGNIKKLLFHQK
Sequence of Peroxisome proliferator-activated receptor delta (Homo sapiens) (Q03181 whole entry, looked up): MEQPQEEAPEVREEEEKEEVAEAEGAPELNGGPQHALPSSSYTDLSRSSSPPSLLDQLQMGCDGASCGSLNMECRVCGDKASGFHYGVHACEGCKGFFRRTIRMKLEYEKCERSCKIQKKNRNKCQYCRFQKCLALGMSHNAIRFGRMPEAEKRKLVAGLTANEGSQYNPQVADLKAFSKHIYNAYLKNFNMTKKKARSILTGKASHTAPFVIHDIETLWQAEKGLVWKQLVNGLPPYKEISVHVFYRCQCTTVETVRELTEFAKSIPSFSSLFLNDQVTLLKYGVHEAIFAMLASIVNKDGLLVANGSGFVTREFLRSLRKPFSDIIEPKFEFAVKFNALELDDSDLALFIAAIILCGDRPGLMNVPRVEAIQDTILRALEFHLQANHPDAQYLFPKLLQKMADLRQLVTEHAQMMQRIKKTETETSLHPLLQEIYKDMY

Turning to `Brc1c(Br)c(Br)c(Br)c(Br)c1Br`, the activation is -0.0722% (inactive) in [1] and -0.808% (inactive) in test [4]. Further, the max response in test [2] is -24.6%; in test [5], 0.884% (inactive). The Potency entry in test [3] is “inactive”. Also, in test [6], the compound was classed as inactive.
Take `CS(=O)(=O)c1cc(C(F)(F)F)ccc1C(=O)c1cnoc1C1CC1`: the activation in test [1] was 11.4% (inactive). The max response in [2] is 51.3%; in test [5], -4.39% (inactive). In addition, the Potency entry in test [3] is “inactive”. Besides, the result in [7] was inactive.
`CCCN(CC)CC1COC2(CCC(C(C)(C)C)CC2)O1` (configuration not stated): the max response in test [2] is 36.1%; in test [5] it was -3.48% (inactive). Moreover, the Potency result in test [3] and in test [8] was “inactive” in each case. Further, the outcome in test [7] and in test [6] was inactive. Also, the activation in test [4] was -1.56% (inactive).
As to `O=C(O)c1nc(Cl)ccc1Cl`, the activation in test [1] is -4.22% (inactive) and 6.64% (inactive). In test [5], the max response is 3.48% (inactive) and 10.3% (inactive). Besides, in [6], the call was inactive.
As for `CC(C)C(=O)OCC(C)(C)C(OC(=O)C(C)C)C(C)C` (configuration not stated), the activation in test [1] was -2.67% (inactive); in [4], -2.62% (inactive). The max response is -3.86% in test [2] and 2.02% (inactive) in test [5]. For the same compound, the Potency result in test [3] and in [8] was “inactive” in each case. Further, in [7], the outcome was inactive.
For `Oc1ccc(C2(c3ccc(O)cc3)c3ccccc3-c3ccccc32)cc1`, the Potency in test [9] is 28.2 µM (active). The max response in test [5] was -3.03% (inactive).
With `C=CC(=O)OCC(CO)(COC(=O)C=C)COC(=O)C=C`, the Potency was 7.94 µM (active) in test [10] and 24.3 µM (active) in test [8]. Also, the activation in [11] was 1.06% (inactive). For the same compound, in [7], the result was inactive.
Regarding `COC(=O)NS(=O)(=O)c1ccc(N)cc1`, in test [1], the activation is -1.43% (inactive) and 1.04% (inactive). For the same compound, the max response was -5.88% in test [2]; 2.14% (inactive) and -3.25% (inactive) in [5]. Further, the Potency entry in [3] was “inactive”. Further, the result in test [7] and in [6] was inactive.
For the compound `CCc1ccc(C(=O)NN(C(=O)c2cc(C)cc(C)c2)C(C)(C)C)cc1`, the Potency in [10] was 3.98 µM (active). The Potency result in [12] was “inactive”. Also, the activation in test [1] is -6.89% (inactive); in test [4] it was -3.3% (inactive). In addition, the outcome in test [7] was inactive.
Regarding `COCC(=O)N(c1c(C)cccc1C)[C@H](C)C(=O)OC`, the Potency result in test [9] and in test [8] was “inactive” each time. The result in test [7] was inactive. For the same compound, the max response in test [5] was -0.694% (inactive).
Regarding `CNC(=O)Oc1cc(C)cc(C(C)C)c1`, the max response was -13.9% in test [2] and -3.71% (inactive) in [5]. For the same compound, the Potency result in [3] was “inactive”. The result in test [7] and in [6] was inactive.
On to `COP(=O)(OC)Oc1ccc([N+](=O)[O-])cc1`, for which the activation in test [11] was 5.22% (inactive). For the same compound, the outcome in test [7] and in [6] was inactive. The max response in test [5] is -1.53% (inactive).
For the compound `O=C=Nc1ccc(Cl)cc1`, the max response in test [2] was -52.1%; in test [5], 8.51% (inactive). Further, the Potency entry in test [3] was “inactive”. In addition, the outcome in test [7] and in test [6] was inactive. Besides, the activation in test [4] was -0.765% (inactive).
Turning to `Clc1ccc([C@]2(Cn3cncn3)C[C@@H](Br)CO2)c(Cl)c1`, the Potency entry in test [9] was “inactive”. Besides, the activation in test [1] was 7.46% (inactive) and -5.85% (inactive); in test [4], -2.1% (inactive) and -2.03% (inactive). The outcome in test [7] was inactive.
Turning to `CCOS(=O)(=O)OCC`, the activation in test [1] is -9.13% (inactive). Also, the max response is -21.4% in test [2] and 3.38% (inactive) in test [5]. Also, the Potency entry in test [3] and in test [8] was “inactive” throughout. Further, the result in test [6] was inactive.
As to `CC(C)(C#N)N=NC(C)(C)C#N`, the activation in test [1] was 6.88% (inactive). For the same compound, the max response in test [2] was 3.24%; in [5] it was 0.774% (inactive). Besides, the Potency entry in test [3] and in test [8] was “inactive” throughout. Moreover, the compound was classed as inactive in [6].
Regarding `Nc1nc(N)nc(Cl)n1`, in [1], the activation was -0.33% (inactive) and 1.13% (inactive). Further, the Potency entry in test [8] is “inactive”. In test [5], the max response is 0.0938% (inactive) and 1.1% (inactive) and -0.658% (inactive). The call in [6] was inactive.
For `CCNC(=O)NC(=O)/C(C#N)=N/OC`, the Potency result in test [9] and in test [3] was “inactive” throughout. The activation in [1] is 3.07% (inactive). For the same compound, in test [2], the max response is 9.94%. Also, in test [8], the Potency was 61.1 µM (active).
With `CCNc1nc(NCC)nc(SC)n1`, the results for the activation in test [1] and in test [4] were -3.89% (inactive) and 0.586% (inactive), respectively. Also, in test [5], the max response is 1.83% (inactive). Further, the compound was classed as inactive in test [6].
As to `COc1nc(C)nc(NC(=O)NS(=O)(=O)c2ccccc2Cl)n1`, the activation in test [1] was -6.7% (inactive). Further, the result in [7] and in test [6] was inactive. Also, the max response in [5] is -1.17% (inactive).
As to `Cc1c(COC(=O)C2C(/C=C(\Cl)C(F)(F)F)C2(C)C)cccc1-c1ccccc1` (configuration not stated), the Potency entry in [9] and in test [3] was “inactive” each time. In addition, the max response in test [2] is 11.3%. The activation in test [4] was 1.42% (inactive).
As for `O=Nc1ccc(Nc2ccccc2)cc1`, the Potency result in test [12] is “inactive”. Also, in test [11], the activation is 15.6% (inactive). Moreover, the result in test [7] was inactive. Further, the Potency in [8] is 54.5 µM (active).
Turning to `CCC[CH2][Sn]([CH2]CCC)[CH2]CCC`, the activation in test [11] is 6.72% (inactive). For the same compound, the max response in test [5] was -14% (inactive).
Take `CCCCC(CC)CO[N+](=O)[O-]` (configuration not stated): the activation in test [1] is -6.71% (inactive). Besides, the values for the max response in test [2] and in [5] were -28% and 1.62% (inactive), respectively. In addition, the Potency result in test [3] is “inactive”. The result in [7] and in [6] was inactive.
As to `CCOP(OCC)OCC`, in test [9], the Potency entry is “inactive”. In test [5], the max response is 0.674% (inactive). For the same compound, in test [6], the compound was classed as inactive.
Turning to `c1cc[n+]2c(c1)-c1cccc[n+]1CC2`, the activation in test [1] was 1.75% (inactive); in test [4] it was -2.74% (inactive). For the same compound, the max response in test [2] was determined as 45.8%. In addition, in test [3], the Potency result is “inactive”. In addition, the result in test [7] was inactive. In addition, the Potency in test [8] was 8.63 µM (active).
